{
  "source": "PubChem BioAssay AID434969",
  "about": "(The Scripps Research Institute Molecular Screening Center, 2010)",
  "biological_target": "Oxytocin receptor (Homo sapiens) (UniProt P30559)",
  "sequence (P30559 whole entry, looked up)": "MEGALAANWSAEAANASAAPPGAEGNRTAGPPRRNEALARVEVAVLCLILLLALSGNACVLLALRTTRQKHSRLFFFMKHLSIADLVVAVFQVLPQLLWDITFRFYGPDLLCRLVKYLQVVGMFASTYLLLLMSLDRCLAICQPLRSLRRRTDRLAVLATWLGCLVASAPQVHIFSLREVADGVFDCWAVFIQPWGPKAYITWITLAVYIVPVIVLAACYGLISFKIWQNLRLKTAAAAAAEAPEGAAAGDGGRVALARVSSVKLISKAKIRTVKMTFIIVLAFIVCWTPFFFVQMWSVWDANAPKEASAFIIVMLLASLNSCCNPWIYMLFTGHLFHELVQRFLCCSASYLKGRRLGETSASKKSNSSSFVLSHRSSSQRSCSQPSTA",
  "test": "human OXTR agonists, counter-screen for V1R agonist project, fluorescence, CHO-OTR cells, triplicate (AID 434969);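 also: peak over minimum fluorescence ratio within a 100 second FLIPR read; 0% = DMSO only wells and 100% = oxytocin high control wells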",
  "conditions": "Fluo-8 calcium fluorescence, at 3 µM, stronger effect = higher value",
  "note": "The list shows a part of the results. A number with no mark means an inactive call.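 The calls were made as follows: active = mean activation over three repeats above the cutoff from the earlier oxytocin receptor agonist screen (cut at about 20% in these data); inactive = the rest.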",
  "data": [
    {"molecule": "O=C(CN1CCN(c2cccc(Cl)c2)CC1)Nc1ccc(S(=O)(=O)N2CCOCC2)cc1", "values": [
      {"measurement": "activation", "result": 5.65, "unit": "%"}
    ]},
    {"molecule": "CC1(C)S[C@@H]2[C@H](N=CN3CCCCCC3)C(=O)N2[C@H]1C(=O)O", "values": [
      {"measurement": "activation", "result": 0.49, "unit": "%"}
    ]},
    {"molecule": "CCN(CC)c1ccc(/C=N/NC(=O)c2cnccn2)c(O)c1", "values": [
      {"measurement": "activation", "result": 9.1, "unit": "%"}
    ]},
    {"molecule": "CCN(CC)c1ccc2cc(C(N)=O)/c(=N\\NC(=O)c3ccncc3)oc2c1", "values": [
      {"measurement": "activation", "result": 15.6, "unit": "%"}
    ]},
    {"molecule": "O=C(c1ccccc1)c1ccc(OCC(O)CN2CCCC2)cc1", "note": "(stereo not drawn)", "values": [
      {"measurement": "activation", "result": 2.06, "unit": "%"}
    ]},
    {"molecule": "Cc1cc(C)c(/C=C2\\C(=O)Nc3ccccc32)[nH]1", "values": [
      {"measurement": "activation", "result": 16.6, "unit": "%"}
    ]},
    {"molecule": "Fc1cccc(Cl)c1COc1ccc(-c2nnco2)cc1", "values": [
      {"measurement": "activation", "result": -0.58, "unit": "%"}
    ]},
    {"molecule": "O=c1c2cc(Br)ccc2nc(-c2cccc(Cl)c2)n1O", "values": [
      {"measurement": "activation", "result": 15.4, "unit": "%"}
    ]}
  ]
}
